About 160 (0.055%) of roughly 290,000 compounds were called active. Cut-off read from the data, not from the text of the source: active = inhibition above about 50%; inactive = the rest. Shown is part of a subset that was picked to be rich in actives.
Target: Tyrosine-protein phosphatase non-receptor type 22 (Homo sapiens) (UniProt Q9Y2R2)
Experiment: inhibitors of LYP phosphatase, biochemical, fluorescence intensity, uHTS (AID 1779);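 note: plate controls were vehicle with enzyme for no effect and no enzyme for full effect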
Details: recombinant LYP phosphatase, at 11.5 µM, hits give high values

Tyrosine-protein phosphatase non-receptor type 22 (Homo sapiens), sequence (Q9Y2R2 whole entry, looked up): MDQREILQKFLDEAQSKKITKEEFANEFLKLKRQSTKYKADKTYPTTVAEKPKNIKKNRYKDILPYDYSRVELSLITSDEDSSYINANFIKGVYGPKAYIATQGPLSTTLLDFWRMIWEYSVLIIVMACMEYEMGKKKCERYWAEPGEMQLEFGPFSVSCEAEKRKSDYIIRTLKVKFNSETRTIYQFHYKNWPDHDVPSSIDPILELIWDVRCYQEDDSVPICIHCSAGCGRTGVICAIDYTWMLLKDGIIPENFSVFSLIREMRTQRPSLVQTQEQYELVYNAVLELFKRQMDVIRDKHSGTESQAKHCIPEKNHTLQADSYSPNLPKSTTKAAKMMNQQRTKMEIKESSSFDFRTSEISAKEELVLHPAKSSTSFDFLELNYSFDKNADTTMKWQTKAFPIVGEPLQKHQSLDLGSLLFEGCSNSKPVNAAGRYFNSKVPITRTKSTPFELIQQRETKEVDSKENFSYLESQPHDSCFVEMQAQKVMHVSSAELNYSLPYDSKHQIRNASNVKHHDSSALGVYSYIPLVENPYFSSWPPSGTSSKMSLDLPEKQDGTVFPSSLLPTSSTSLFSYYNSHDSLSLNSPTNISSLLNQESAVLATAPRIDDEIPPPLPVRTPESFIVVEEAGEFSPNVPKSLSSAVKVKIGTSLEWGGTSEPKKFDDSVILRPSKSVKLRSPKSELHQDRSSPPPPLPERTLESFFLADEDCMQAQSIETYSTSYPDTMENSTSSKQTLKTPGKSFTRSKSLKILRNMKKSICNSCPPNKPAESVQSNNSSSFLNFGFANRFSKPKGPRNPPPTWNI

Row | SMILES | inhibition
1 | C=CCN(CC=C)C(=S)NC(=O)/C=C/c1ccc(OC)cc1 | 8.3% (inactive)
2 | Cc1cc(C)nc(NC(=O)c2cc(-c3ccc(C)s3)nc3ccccc23)c1 | 79.7% (active)
3 | COc1cc(/C=N/NC(=O)c2ccc(O)cc2)ccc1OCC(=O)Nc1cccc([N+](=O)[O-])c1 | -5.1% (inactive)
4 | O=C1/C(=C2\C(=O)N(Cc3ccc(F)cc3)c3ccccc32)SC(=S)N1CCS(=O)(=O)O | -1.2% (inactive)
5 | CC1CCCCN1Cc1ccc(-c2nnn(CC(=O)NC3CCCCC3)n2)cc1 (configuration not stated) | -2.1% (inactive)
6 | COc1cc(/C=C2\SC(=O)N(c3cccc(Cl)c3)C2=O)cc([N+](=O)[O-])c1O | 92.2% (active)
7 | CC(C)N(C(=O)CSc1nc2ccccc2n1Cc1ccccc1F)C(C)C | 5.2% (inactive)
8 | N/C(=N\N=C\c1ccc2c(c1)OCO2)SC1CC(=O)N(c2ccc(C(=O)O)cc2)C1=O (configuration not stated) | 70% (active)
9 | CCCN1C(=O)COc2ccc(C(=O)c3ccccc3C(=O)O)cc21 | -4.6% (inactive)
10 | Cc1cc(NC(=O)c2cc(-c3ccc(C)s3)nc3ccccc23)no1 | -4.3% (inactive)
11 | CCOC(=O)C1=NN(C(=O)c2cccc(Br)c2)C(O)(C(C)(C)C)C1 (configuration not stated) | -3.2% (inactive)
12 | COc1ccc(C(=O)Nc2cccc(C(=O)N3CCCC3)c2)cc1 | -7.1% (inactive)
13 | Cc1[nH]c2ccccc2c1N=Nc1c(C)n(C)n(-c2ccccc2)c1=O | 94.5% (active)
14 | CCCNS(=O)(=O)c1ccc(NC(=O)c2cccnc2)cc1 | -7.3% (inactive)
15 | Cc1cc(N2C(=O)C(O)=C(C(=O)c3cc4ccccc4o3)C2c2ccc(Br)cc2)no1 (configuration not stated) | 2.4% (inactive)
16 | COc1cc2c(cc1OC)C(C(=O)N1CCCC1)C(c1ccccc1F)N(C)C2=O (configuration not stated) | -2.7% (inactive)
17 | CN(C)CCCNc1nc(-c2ccccc2)nc2ccccc12 | -1.4% (inactive)
18 | O=C(CCN1C(=O)C2CC=C(Cl)CC2C1=O)NCc1ccco1 (configuration not stated) | 55.2% (active)
19 | COC(=O)C1CCN(c2ccc([N+](=O)[O-])cc2)CC1 | -2.8% (inactive)

Row | SMILES | inhibition
20 | COc1ccc2[nH]c(C)c(CCNC(=S)Nc3cc(C)ccc3C)c2c1 | 83.2% (active)
21 | CN(C)S(=O)(=O)N1CCN(S(=O)(=O)c2ccc3ccccc3c2)CC1 | 71.6% (active)
22 | N#C/C(=C/c1ccc(OCc2ccc(C(=O)O)cc2)cc1)C(=O)Nc1ccccc1 | -4.6% (inactive)
23 | CCC(C)(C(=O)NC1CCCC1)N(C(=O)c1cnccn1)c1c(C)n(C)n(-c2ccccc2)c1=O (configuration not stated) | 1.7% (inactive)
24 | Cc1cccc(OCC(=O)Nc2nnn(C)n2)c1C | -6.4% (inactive)
25 | COc1ccc(NC(=O)C2CCCN(S(=O)(=O)c3c(C)n[nH]c3C)C2)c(OC)c1 (configuration not stated) | -2% (inactive)
26 | CCOc1cc(/C=C(\C#N)C(=O)Nc2cccc(C(=O)O)c2)ccc1OCc1ccccc1Cl | -2.4% (inactive)
27 | COC(=O)N/N=C(\C)c1ccc2ccccc2c1OC(F)F | 68% (active)
28 | COc1ccc(-c2cc(C)no2)cc1S(=O)(=O)N1CCN(c2ccccn2)CC1 | -10.6% (inactive)
29 | COC(=O)CSCC(=O)Nc1nnc(-c2cccc(C)c2)s1 | 5% (inactive)
30 | COc1ccc(C(=O)NCCNC(C)=O)cc1S(=O)(=O)NCc1ccc(Cl)cc1 | -8.9% (inactive)
31 | COCCn1c(C)cc(C(=O)COc2ncnc3ccc(Br)cc23)c1C | -1.5% (inactive)
32 | CCc1cc(-c2n[nH]c(=S)n2CC(C)C)cs1 | 5.1% (inactive)
33 | COc1ccc([N+](=O)[O-])cc1NC(=S)NC(NC(=O)C(c1ccccc1)c1ccccc1)C(Cl)(Cl)Cl (configuration not stated) | 8% (inactive)
34 | COc1ccc(C2=NN(C(=O)CCC(=O)O)C(c3ccc(OC)c(OC)c3)C2)cc1 (configuration not stated) | -7.5% (inactive)
35 | CC1=NNC(=O)C1CCC(=O)N/N=C(\C)c1ccccc1 (configuration not stated) | -4.6% (inactive)
36 | Cn1c(N)c(C(=O)COC(=O)CCc2ccccc2)c(=O)n(C)c1=O | -4.8% (inactive)
37 | CCOC(=O)NC(=O)C(=CNc1cccc(C)c1)C(=O)NC(=O)OCC | -4.7% (inactive)
38 | N#C/C(=C\c1ccccc1OCc1ccc(C(=O)O)cc1)c1ccccc1 | -4.4% (inactive)

Row | SMILES | inhibition
39 | CC(=O)N1CCCN(Cc2cn(-c3cccc(C)c3)nc2-c2cccc(F)c2)CC1 | -2.6% (inactive)
40 | Cc1c(C)n(C(=O)CN2CCN(c3ccccn3)CC2)c2ccccc12 | 5.2% (inactive)
41 | Cn1c(C(=O)NC2CCCCC2)cc2sccc21 | -4.8% (inactive)
42 | Clc1ccc(-c2ccn[nH]2)cc1 | -8.1% (inactive)
43 | Cn1c(SCC(=O)N2CCN(c3ccccc3)CC2)nnc1-c1ccccc1 | -8.4% (inactive)
44 | O=S(=O)(c1ccc(Br)cc1)c1nc(-c2ccccc2)oc1NCCN1CCOCC1 | -4.8% (inactive)
45 | COc1ccccc1CC(NC(C)=O)C(=O)NC1CCN(C(=O)Nc2ccc(F)cc2)CC1 (configuration not stated) | -8% (inactive)
46 | Cc1c(-n2c(=S)[nH]c3ccccc3c2=O)c(=O)n(-c2ccccc2)n1C | -7.5% (inactive)
47 | N/C(=N\N=C\c1ccco1)SC1CC(=O)N(c2ccc(C(=O)O)cc2)C1=O (configuration not stated) | 1.7% (inactive)
48 | CC(=O)CCS(=O)(=O)c1ccc(NC(C)=O)cc1 | -5.5% (inactive)
49 | O=C(NC1CCN(Cc2ccccc2)CC1)C1CCCN(c2nnc(-n3cccc3)s2)C1 (configuration not stated) | -1.4% (inactive)
50 | S=C(NCc1ccccc1Cl)NC1CCCC1 | -7.7% (inactive)
51 | CCOc1ccc(Nc2nc(N)c([N+](=O)[O-])c(N3CCN(CC)CC3)n2)cc1 | -3.7% (inactive)
52 | COc1ccc(NC(=O)CS(=O)CC(=O)NCC2OCCc3ccccc32)cc1 (configuration not stated) | -5.2% (inactive)
53 | CCN(CC(=O)N1CCOCC1)S(=O)(=O)c1ccc2ccccc2c1 | -8.1% (inactive)
54 | COCCNC(=O)C(c1ccco1)N(Cc1ccc(OC)cc1)C(=O)Cn1nnc2ccccc21 (configuration not stated) | 10.9% (inactive)
55 | CC1=NN(C(=O)c2ccc(Cn3ccc([N+](=O)[O-])n3)cc2)C(O)(C(F)(F)F)C1 (configuration not stated) | 63.4% (active)
56 | CCOC(=O)c1c(C)[nH]c(C)c1C(=O)CSc1nc2ccccc2n1CC | -7.1% (inactive)
57 | Cc1cc2ncc(Cl)nc2cc1C | 59.3% (active)

From PubChem BioAssay AID1779 (Sanford-Burnham Center for Chemical Genomics, 2009)
